The values that follow come from PubChem BioAssay (NCI).

Compounds without any hit were thinned out: in the full panel of roughly 83,000, 20% have a hit.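 Negative percent growth values reflect cell death: -40 means 40% of the cells present at the start died, and -100 means all died.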 Active and inactive are the calls of the source. The calls were made as follows: active = growth percent below 10; inactive = the rest.

One test has as its system HOP-92 NSCLC. Nature of the test: NCI-60 one-dose screen, 48 h (100 = growth as untreated, 0 = no growth, -100 = all killed). Conditions: 10 µM unless noted.
For `O=C1c2c(c3c4cc(Br)ccc4[nH]c3c3ccc4ccccc4c23)C(=O)N1O`, the growth is 140% (inactive).
On the same count and under the same terms, to `NS(=O)(=O)c1ccc(C(=O)N/N=C(\CS(=O)(=O)c2ccccc2)c2cc3cc(Br)ccc3o2)cc1` belongs 77.2% (inactive); to `O=c1oc2ccccc2cc1-c1csc(N=Nc2c(O)[nH]c3ccc(Br)cc23)n1`, 123% (inactive); to `O=C(N/N=C/c1ccc(OC(F)F)c(OC2CCCC2)c1)c1cnn2c1NC(c1ccccc1)C2` (stereo not drawn), 80.6% (inactive).
The same measure, in the same setting: to `COc1ccc(/C=N/NC(=O)c2cnn3c2NC(c2ccccc2)C3)cc1OC1CCCC1` (stereo not drawn) belongs 94% (inactive); to `CCCCCCCC/C=C\CCCCCCCCOc1cccc(CC(=O)NCC[N+]2(C)CCOCC2)c1`, 86.4% (inactive).
Still for that read-out and setting: then `COC(=O)c1c2c(c(C)[n+]([O-])c1C)C(=O)C(NCc1ccc(O)cc1)=CC2=O`, with 34% (inactive); and `COc1c(O)c2c3c(c1OC)-c1ccccc1CC3N(S(=O)(=O)c1ccc(C)cc1)CC2` (stereo not drawn), with 59.8% (inactive); and `COc1cc(/C=N/NC(=O)c2cnn3c2NC(c2ccccc2)C3)ccc1OC1CCCC1` (stereo not drawn), with 45.7% (inactive).
Consider `CCOC(=O)c1cnn(CC(O)c2ccc(F)cc2)c1NC(=O)Nc1ccccc1F` (stereo not drawn), for which the growth was 102% (inactive).
With `CCCN1CCN(c2ccc3nc(-c4ccc5nc(-c6ccc(C(F)(F)F)cc6)[nH]c5c4)[nH]c3c2)CC1`, the growth was 63% (inactive).
Turning to `CCCCCCCC/C=C\CCCCCCCCOc1cccc(CC(=O)NCC[N+](C)(C)C)c1`, the growth was 74.2% (inactive).
The same measure, in the same setting: to `NC(=S)N/N=C1\c2ccccc2-c2c(F)c(F)c(F)c(F)c21` belongs 87% (inactive); to `COc1cc(/C=C/C(=O)CC(=O)/C=C/c2cc(Br)c(OC)c(OC)c2)cc(Br)c1OC`, 93.7% (inactive); to `COc1cccc2c(=O)c3c(sc12)c(NCCN(C)C)nc1ccccc13`, -3.75% (active).
Still for that read-out and setting: then `Cc1cccc2c(=O)c3c(sc12)c(NCCCN)nc1ccccc13`, with 31.5% (inactive); and `O=C(c1ccc2ncc(-c3nc(NC4CC4)ncc3F)n2c1)N1CCOCC1`, with -2.24% (active); and `O=S(=O)(Nc1ccccc1Cl)c1ccc(-c2cnc(C3CC3)o2)cc1`, with 37.1% (inactive).
Same read-out and setting: to `O=c1oc2ccccc2cc1-c1csc(N/N=C/c2cc3ccccc3nc2Cl)n1` belongs 97.5% (inactive).
`CCCCCCCC/C=C\CCCCCCCCOc1cccc(CC(=O)NCC[N+]2(C)CCCC2)c1`: the growth is 92.7% (inactive).
Same read-out and setting: then `CCC(C)Oc1cc(/C=N/NC(=O)c2cnn3c2NC(c2ccccc2)C3)ccc1OC` (stereo not drawn), with 71.8% (inactive); and `Cl.Fc1c[c-]c(-c2ccccn2)c(F)c1.[Pt].c1ccc([PH+](CC[PH+](c2ccccc2)c2ccccc2)c2ccccc2)cc1`, with -77.4% (active); and `CCN(CC)c1ccc2c(c1)OS(=O)(=O)N=C2`, with 85.4% (inactive).
Same read-out and setting: to `NC(=O)c1cccc(-n2ccc3cc(NC(=O)Nc4ccc(Cl)c(Cl)c4)ccc32)n1` belongs 78% (inactive); to `COc1ccc(C2=NOC(CC(=O)N(CCO)CCO)C2)cc1OC1CCCC1` (stereo not drawn), 94.1% (inactive).

Another test relates to NCI-H522 lung. The description is as above. The settings on record: 10 µM.
Regarding `COc1ccc(/C=C/C(=O)N2CCC(O)CC2)cc1OC1CCCC1`, the growth was 87.1% (inactive).
On the same count and under the same terms, then `CCCCOC(=O)C1OC(Oc2ccc3c(C)cc(=O)oc3c2)[C@@H](OC(C)=O)C(OC(C)=O)C1OC(C)=O` (stereo partly drawn), with 88.8% (inactive).
Still for that read-out and setting: then `CC(=O)OC[C@H](O)[C@@]1(O)CC[C@H]2[C@@H]3CCC4=CC(=O)CC[C@]4(C)[C@H]3[C@@H](O)C[C@@]21C`, with 99.6% (inactive).
The same measure, in the same setting: to `CCOC(=O)c1[nH]c2cc(Cl)ccc2c1[C@@H](C(=O)NC(C)(C)C)N(CC)C(=O)CCCCC#Cc1cccc2c1CN(C1CCC(=O)NC1=O)C2=O` (stereo partly drawn) belongs 44.2% (inactive); to `O=c1oc2ccccc2cc1-c1csc(N=Nc2c(O)[nH]c3ccc(Cl)cc23)n1`, 98.4% (inactive).
`CCN1CCN(c2nc3ccccc3c3c(=O)c4cc(F)ccc4sc23)CC1`: the growth was 76.7% (inactive).
On the same count and under the same terms, to `COc1cc2oc(-c3ccc(O)cc3)cc(=O)c2c(O)c1I` belongs 86.2% (inactive); to `COc1ccc(NS(=O)(=O)c2ccc(-c3cnc(C4CC4)o3)cc2)cc1`, 51% (inactive).
Same read-out and setting: then `O=C(N/N=C(\CS(=O)(=O)c1ccccc1)c1cc2cc(Br)ccc2oc1=O)c1ccccc1`, with 94.9% (inactive); and `C[C@]1(CO)C[C@@H](O)C[C@]2(C)[C@@H]1CC[C@@]13C[C@@H]4[C@@H](C[C@H]12)[C@]4(C)C3`, with 101% (inactive); and `O=C(NC1CC1)c1cc2n(n1)CC(c1ccccc1)N2` (stereo not drawn), with 91.1% (inactive).
Same read-out and setting: to `Cc1cccc2c(=O)c3c(sc12)c(NCCNCCO)nc1ccccc13` belongs 29.1% (inactive); to `COC(=O)[C@@]12CC[C@@H](C)[C@]3(C[C@@H](c4ccoc4)OC3=O)[C@H]1CC[C@@H]1O[C@@]12C`, 84.9% (inactive); to `O=C1c2c(c3c4cc(Br)ccc4[nH]c3c3ccc4ccccc4c23)C(=O)N1O`, 63.2% (inactive).
Turning to `NS(=O)(=O)c1ccc(C(=O)N/N=C(\CS(=O)(=O)c2ccccc2)c2cc3cc(Br)ccc3o2)cc1`, the growth was 80.2% (inactive).
On the same count and under the same terms, then `O=c1oc2ccccc2cc1-c1csc(N=Nc2c(O)[nH]c3ccc(Br)cc23)n1`, with 99.5% (inactive); and `O=C(N/N=C/c1ccc(OC(F)F)c(OC2CCCC2)c1)c1cnn2c1NC(c1ccccc1)C2` (stereo not drawn), with 78.8% (inactive).
The same measure, in the same setting: then `COc1ccc(/C=N/NC(=O)c2cnn3c2NC(c2ccccc2)C3)cc1OC1CCCC1` (stereo not drawn), with 79.5% (inactive); and `CCCCCCCC/C=C\CCCCCCCCOc1cccc(CC(=O)NCC[N+]2(C)CCOCC2)c1`, with 77% (inactive).
The same measure, in the same setting: to `COC(=O)c1c2c(c(C)[n+]([O-])c1C)C(=O)C(NCc1ccc(O)cc1)=CC2=O` belongs -33.2% (active); to `COc1c(O)c2c3c(c1OC)-c1ccccc1CC3N(S(=O)(=O)c1ccc(C)cc1)CC2` (stereo not drawn), 19.9% (inactive).
For `COc1cc(/C=N/NC(=O)c2cnn3c2NC(c2ccccc2)C3)ccc1OC1CCCC1` (stereo not drawn), the growth was 11.7% (inactive).
Same read-out and setting: then `CCOC(=O)c1cnn(CC(O)c2ccc(F)cc2)c1NC(=O)Nc1ccccc1F` (stereo not drawn), with 92.2% (inactive); and `CCCN1CCN(c2ccc3nc(-c4ccc5nc(-c6ccc(C(F)(F)F)cc6)[nH]c5c4)[nH]c3c2)CC1`, with -43.4% (active).
The same measure, in the same setting: then `CCCCCCCC/C=C\CCCCCCCCOc1cccc(CC(=O)NCC[N+](C)(C)C)c1`, with 80.8% (inactive); and `NC(=S)N/N=C1\c2ccccc2-c2c(F)c(F)c(F)c(F)c21`, with 57.4% (inactive); and `COc1cc(/C=C/C(=O)CC(=O)/C=C/c2cc(Br)c(OC)c(OC)c2)cc(Br)c1OC`, with 92.8% (inactive).
Same read-out and setting: to `COc1cccc2c(=O)c3c(sc12)c(NCCN(C)C)nc1ccccc13` belongs 29.1% (inactive); to `Cc1cccc2c(=O)c3c(sc12)c(NCCCN)nc1ccccc13`, 13.2% (inactive).
As to `O=C(c1ccc2ncc(-c3nc(NC4CC4)ncc3F)n2c1)N1CCOCC1`, the growth was 72.6% (inactive).
As for `O=S(=O)(Nc1ccccc1Cl)c1ccc(-c2cnc(C3CC3)o2)cc1`, the growth is 10.9% (inactive).
The same measure, in the same setting: to `O=c1oc2ccccc2cc1-c1csc(N/N=C/c2cc3ccccc3nc2Cl)n1` belongs 93.3% (inactive); to `CCCCCCCC/C=C\CCCCCCCCOc1cccc(CC(=O)NCC[N+]2(C)CCCC2)c1`, 68.6% (inactive); to `CCC(C)Oc1cc(/C=N/NC(=O)c2cnn3c2NC(c2ccccc2)C3)ccc1OC` (stereo not drawn), 10.7% (inactive).
Same read-out and setting: to `Cl.Fc1c[c-]c(-c2ccccn2)c(F)c1.[Pt].c1ccc([PH+](CC[PH+](c2ccccc2)c2ccccc2)c2ccccc2)cc1` belongs -58.4% (active).
Still for that read-out and setting: to `CCN(CC)c1ccc2c(c1)OS(=O)(=O)N=C2` belongs 97.6% (inactive); to `NC(=O)c1cccc(-n2ccc3cc(NC(=O)Nc4ccc(Cl)c(Cl)c4)ccc32)n1`, 68.2% (inactive).
For the compound `COc1ccc(C2=NOC(CC(=O)N(CCO)CCO)C2)cc1OC1CCCC1` (stereo not drawn), the growth was 98.3% (inactive).
